# Reference: PubChem BioAssay (Tox21)
# Inconclusive results are not listed. Entries that show only a call come without a potency. Values without a mark were called inactive. Active and inactive are the calls of the source. Unless noted, calls follow the shape of the dose curve; as a rule, active = well fitted curve in the direction sought with a large enough effect in the repeat runs; inconclusive = weak or mixed curves; inactive = no such curve, though single readings can be large; an effect the other way counts as inactive or inconclusive.
# Assay: qHTS assay to identify small molecule antagonists of the TGF-beta/Smad signaling pathway - cell viability counter screen (AID 1346824); also: nearly all actives have a fitted effect of over 50% in size
# Settings: SBE-bla HEK293T viability, CellTiter-Glo luminescence; series mostly up to 76.8 µM; viability change, negative = cytotoxic: at the top concentration
# Method in brief: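 Cytotoxicity counter-screen run in the same wells as the beta-lactamase Smad reporter read: CellTiter-Glo luminescence after 30 min at room temperature. HEK 293T SBE-bla cells had 5 hr compound exposure at 37 C with TGF-beta1 (0.25 ng/mL stock).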
Structure (SMILES),Potency,"viability change, negative = cytotoxic"
CN(C)c1cccc(O)c1,inactive,–
CS(=O)(=O)Nc1ccc([N+](=O)[O-])cc1Oc1ccccc1,inactive,–
CCCCCCCCC,inactive,–
OC1CCCC1,inactive,–
NS(=O)(=O)c1cc2c(cc1Cl)NC=NS2(=O)=O,inactive,–
Nc1c(S(=O)(=O)O)cc(Br)c2c1C(=O)c1ccccc1C2=O,–,-6.84% [at 35.3 µM]
OCCOCCOCCOCCO,inactive,–
CC(C)(N=C=O)c1cccc(C(C)(C)N=C=O)c1,inactive,–
CCC(C)C=O (centres undefined),inactive,–
CCOC(=O)/C=C\C(=O)OCC,inactive,–
C=C(C)C(=O)OCCC[Si](OC)(OC)OC,inactive,–
CC(C)(C)C1CCC(O)CC1 (centres undefined),inactive,–
ClC1=C(Cl)C(Cl)(Cl)C(Cl)=C1Cl,inactive,–
Cc1cc(=O)[nH]c(C(C)C)n1,inactive,–
CCCCCC/C=C/CCCCCCCC(=O)O,inactive,–
Cc1ccc(N)c(S(=O)(=O)O)c1,–,-10.1%
CC1Cc2ccccc2N1NC(=O)c1ccc(Cl)c(S(N)(=O)=O)c1 (centres undefined),inactive,–
CC1(C)CC(N=C=O)CC(C)(CN=C=O)C1 (centres undefined),inactive,–
CC(C)Cc1ccccc1,inactive,–

Structure (SMILES),Potency,"viability change, negative = cytotoxic"
Cc1ccc(C)c(C)c1,inactive,–
CCCCCCC(C)(C)S,inactive,–
Oc1ccc(OCc2ccccc2)cc1,inactive,–
O=S(=O)(O)c1cc(S(=O)(=O)O)c2c(N=Nc3ccccc3)c(O)ccc2c1,inactive,–
O=C1O[C@H](CO)[C@@H](O)[C@H](O)[C@H]1O,inactive,–
C[C@@H]1O[C@@H](OC[C@H]2O[C@@H](Oc3c(-c4ccc(O)c(O)c4)oc4cc(O)cc(O)c4c3=O)[C@H](O)[C@@H](O)[C@@H]2O)[C@H](O)[C@H](O)[C@H]1O,inactive,–
O=S(=O)(O)CCS,inactive,–
O=C(Oc1ccccc1)c1ccc(O)cc1,inactive,–
CC1=CC[C@H]2C[C@@H]1C2(C)C,inactive,–
O=[N+]([O-])c1cccc(Cl)c1,inactive,–
O=C(O)c1cc(-c2ccccc2)nc2ccccc12,inactive,–
C=C(C)C(=O)OCCCCCCCCCCCC,inactive,–
CNC[C@H](O)[C@@H](O)[C@H](O)[C@H](O)CO,inactive,–
CCCCCCCCCC(=O)O,inactive,–
CCCCC(CC)COC(C)=O (centres undefined),inactive,–
O=[N+]([O-])C(CO)(CO)CO,inactive,–
CC1=C(/C=C/C(C)=C/C=C/C(C)=C/CO)C(C)(C)CCC1,inactive,–
C=C(C#N)C(=O)OCC,–,1.26%
CC(C)(CO)COC(=O)C(C)(C)CO,inactive,–

# Assay: qHTS assay to identify small molecule agonists of the TGF-beta/Smad signaling pathway - cell viability counter screen (AID 1346829); also: top concentration of the series differs between compounds; nearly all actives have a fitted effect of over 45% in size
# Settings: SBE-bla HEK293T viability, CellTiter-Glo luminescence, 5 h; series mostly up to 76.8 µM; activity change, negative = cytotoxicity: at the top concentration
# Method in brief: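 Compound-treated SBE-bla HEK 293T cells (5 hr, 37 C) were assessed for viability with CellTiter-Glo in parallel with the reporter read.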
Structure (SMILES),Potency,"activity change, negative = cytotoxicity"
CN(C)c1cccc(O)c1,inactive,–
CS(=O)(=O)Nc1ccc([N+](=O)[O-])cc1Oc1ccccc1,inactive,–
CCCCCCCCC,inactive,–
OC1CCCC1,inactive,–
NS(=O)(=O)c1cc2c(cc1Cl)NC=NS2(=O)=O,inactive,–
Nc1c(S(=O)(=O)O)cc(Br)c2c1C(=O)c1ccccc1C2=O,inactive,–
OCCOCCOCCOCCO,inactive,–
CC(C)(N=C=O)c1cccc(C(C)(C)N=C=O)c1,inactive,–
CCC(C)C=O (centres undefined),inactive,–
CCOC(=O)/C=C\C(=O)OCC,inactive,–
C=C(C)C(=O)OCCC[Si](OC)(OC)OC,inactive,–
CC(C)(C)C1CCC(O)CC1 (centres undefined),inactive,–
ClC1=C(Cl)C(Cl)(Cl)C(Cl)=C1Cl,inactive,–
Cc1cc(=O)[nH]c(C(C)C)n1,inactive,–
CCCCCC/C=C/CCCCCCCC(=O)O,inactive,–
Cc1ccc(N)c(S(=O)(=O)O)c1,inactive,–
CC1Cc2ccccc2N1NC(=O)c1ccc(Cl)c(S(N)(=O)=O)c1 (centres undefined),inactive,–
CC1(C)CC(N=C=O)CC(C)(CN=C=O)C1 (centres undefined),inactive,–
CC(C)Cc1ccccc1,inactive,–

Structure (SMILES),Potency,"activity change, negative = cytotoxicity"
Cc1ccc(C)c(C)c1,inactive,–
CCCCCCC(C)(C)S,inactive,–
Oc1ccc(OCc2ccccc2)cc1,inactive,–
O=S(=O)(O)c1cc(S(=O)(=O)O)c2c(N=Nc3ccccc3)c(O)ccc2c1,inactive,–
O=C1O[C@H](CO)[C@@H](O)[C@H](O)[C@H]1O,inactive,–
C[C@@H]1O[C@@H](OC[C@H]2O[C@@H](Oc3c(-c4ccc(O)c(O)c4)oc4cc(O)cc(O)c4c3=O)[C@H](O)[C@@H](O)[C@@H]2O)[C@H](O)[C@H](O)[C@H]1O,inactive,–
O=S(=O)(O)CCS,inactive,–
O=C(Oc1ccccc1)c1ccc(O)cc1,inactive,–
CC1=CC[C@H]2C[C@@H]1C2(C)C,inactive,–
O=[N+]([O-])c1cccc(Cl)c1,inactive,–
O=C(O)c1cc(-c2ccccc2)nc2ccccc12,–,-2.54% [at 35.3 µM]
C=C(C)C(=O)OCCCCCCCCCCCC,inactive,–
CNC[C@H](O)[C@@H](O)[C@H](O)[C@H](O)CO,inactive,–
CCCCCCCCCC(=O)O,inactive,–
CCCCC(CC)COC(C)=O (centres undefined),inactive,–
O=[N+]([O-])C(CO)(CO)CO,inactive,–
CC1=C(/C=C/C(C)=C/C=C/C(C)=C/CO)C(C)(C)CCC1,inactive,–
C=C(C#N)C(=O)OCC,inactive,–
CC(C)(CO)COC(=O)C(C)(C)CO,inactive,–

# Assay: qHTS assay to identify small molecule agonists of the TGF-beta/Smad signaling pathway (AID 1346859; active = well fitted activation curve with a large enough effect in the signal ratio in the repeat runs, not every such curve was filed as active; the % refers to the signal ratio)
# Settings: SBE-bla HEK293T, TGF-beta/Smad beta-lactamase reporter, 5 h; series mostly up to 76.8 µM; activation: at the top concentration
# Method in brief: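 Read-out: fluorescence at 460 and 530 nm (405 nm excitation) after a 2 hr room-temperature incubation with beta-lactamase FRET substrate. SBE-bla HEK 293T cells had been treated with test compounds for 5 hr at 37 C.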
Structure (SMILES),activation,outcome
CN(C)c1cccc(O)c1,7.7%,–
CS(=O)(=O)Nc1ccc([N+](=O)[O-])cc1Oc1ccccc1,–,inactive
CCCCCCCCC,–,inactive
OC1CCCC1,–,inactive
NS(=O)(=O)c1cc2c(cc1Cl)NC=NS2(=O)=O,–,inactive
Nc1c(S(=O)(=O)O)cc(Br)c2c1C(=O)c1ccccc1C2=O,–,inactive
OCCOCCOCCOCCO,–,inactive
CC(C)(N=C=O)c1cccc(C(C)(C)N=C=O)c1,–,inactive
CCC(C)C=O (centres undefined),–,inactive
CCOC(=O)/C=C\C(=O)OCC,–,inactive
C=C(C)C(=O)OCCC[Si](OC)(OC)OC,–,inactive
CC(C)(C)C1CCC(O)CC1 (centres undefined),–,inactive
ClC1=C(Cl)C(Cl)(Cl)C(Cl)=C1Cl,–,inactive
Cc1cc(=O)[nH]c(C(C)C)n1,–,inactive
CCCCCC/C=C/CCCCCCCC(=O)O,–,inactive
Cc1ccc(N)c(S(=O)(=O)O)c1,–,inactive
CC1Cc2ccccc2N1NC(=O)c1ccc(Cl)c(S(N)(=O)=O)c1 (centres undefined),–,inactive
CC1(C)CC(N=C=O)CC(C)(CN=C=O)C1 (centres undefined),–,inactive
CC(C)Cc1ccccc1,–,inactive

Structure (SMILES),activation,outcome
Cc1ccc(C)c(C)c1,–,inactive
CCCCCCC(C)(C)S,–,inactive
Oc1ccc(OCc2ccccc2)cc1,–,inactive
O=S(=O)(O)c1cc(S(=O)(=O)O)c2c(N=Nc3ccccc3)c(O)ccc2c1,–,inactive
O=C1O[C@H](CO)[C@@H](O)[C@H](O)[C@H]1O,–,inactive
C[C@@H]1O[C@@H](OC[C@H]2O[C@@H](Oc3c(-c4ccc(O)c(O)c4)oc4cc(O)cc(O)c4c3=O)[C@H](O)[C@@H](O)[C@@H]2O)[C@H](O)[C@H](O)[C@H]1O,–,inactive
O=S(=O)(O)CCS,–,inactive
O=C(Oc1ccccc1)c1ccc(O)cc1,–,inactive
CC1=CC[C@H]2C[C@@H]1C2(C)C,–,inactive
O=[N+]([O-])c1cccc(Cl)c1,–,inactive
O=C(O)c1cc(-c2ccccc2)nc2ccccc12,-6.25% [at 35.3 µM],–
C=C(C)C(=O)OCCCCCCCCCCCC,–,inactive
CNC[C@H](O)[C@@H](O)[C@H](O)[C@H](O)CO,–,inactive
CCCCCCCCCC(=O)O,-6.62%,–
CCCCC(CC)COC(C)=O (centres undefined),–,inactive
O=[N+]([O-])C(CO)(CO)CO,–,inactive
CC1=C(/C=C/C(C)=C/C=C/C(C)=C/CO)C(C)(C)CCC1,-4.58%,–
C=C(C#N)C(=O)OCC,–,inactive
CC(C)(CO)COC(=O)C(C)(C)CO,–,inactive
